The values that follow come from PubChem BioAssay.

A short description of assay [1]: growth inhibition of DIPG glioma cells, dose response, cell-based, JHH-DIPG-1, MIPE4.0, CellTiter-Glo, qHTS (AID 1347062; cut-off not given, nearly all actives have AC50 up to about 27 µM;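 on AC50: cells exposed to compound for two days before readout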). The note with it: JHH-DIPG-1 viability, CellTiter-Glo ATP luminescence. (ATP-based viability assays read luminescence as a measure of living cells.)
A short description of assay [2]: growth inhibition of DIPG glioma cells, dose response, cell-based, SU-DIPG-IV, MIPE4.0, CellTiter-Glo, qHTS (AID 1347063; cut-off not given, nearly all actives have AC50 up to about 30 µM;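 further: compound exposure lasted 48 hours before the viability readout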). The settings on record: SU-DIPG-IV viability, CellTiter-Glo ATP luminescence.
Assay [3] in a line: growth inhibition of DIPG glioma cells, dose response, cell-based, SU-DIPG-XIII, MIPE5.0, CellTiter-Glo, qHTS (AID 1347064; cut-off not given, nearly all actives have AC50 up to about 23 µM;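 further: cells exposed to compound for 48 hours before the viability read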). The settings on record: SU-DIPG-XIII viability, CellTiter-Glo ATP luminescence.
The nature of assay [4]: viability loss in pontine glioma line – cell-based, SU-DIPG-XXV, MIPE5.0, CellTiter-Glo, qHTS, dose response (AID 1347065; cut-off not given, nearly all actives have AC50 up to about 26 µM;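 further: cells exposed to compound for 48 hours before ATP readout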). The note with it: CellTiter-Glo ATP luminescence.
Assay [5] in a line: SU-DIPG-VI glioma cell viability, MIPE4.0 library, CellTiter-Glo luminescence, qHTS (AID 1347066; cut-off not given, nearly all actives have AC50 up to about 30 µM;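 further: cells exposed to compound for 48 hours before readout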). The settings on record: CellTiter-Glo ATP luminescence.
Assay [6] can be described thus: JHH-DIPG-1 glioma cell viability, MIPE5.0 library, CellTiter-Glo luminescence, qHTS (AID 1347067; cut-off not given, nearly all actives have AC50 up to about 26 µM;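 further: cells exposed to compound for 48 hours before readout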). The settings on record: JHH-DIPG-1 glioma viability, CellTiter-Glo ATP luminescence.
Assay [7] in a line: SU-DIPG-XXV glioma cell viability, MIPE5.0 library, qHTS (AID 1347068; cut-off not given, nearly all actives have IC50 up to about 30 µM;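 on IC50: cells exposed to compound for 48 hours before viability readout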).
A short description of assay [8]: sensitizers of A549 cells to miR-34 induction, primary screen, imaging, A549 dox-inducible miR-34, nuclei and caspase counts (AID 1347080;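 active means compounds whose cell count with miR-34 switched on is under 0.7 times the count with it off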). The note with it: A549 miR-34 inducible, Hoechst nuclei count, 48 h.
Assay [9] can be described thus: modifiers of HSF1 nuclear foci, imaging, Selleck Cancer Library (AID 1347162; in the data active means plate-normalised HSF1 focus index below about 0.46). The note with it: human cells, at 10 µM; SSMD: measured here: HSF1 foci SSMD mean; cell count: measured here: cell number; plate-normalised HSF1 focus index: stronger effect = lower value.
The nature of assay [10]: survival rescue of mitochondrial mutant cells in low glucose, primary screen, MELAS cybrids, Rieske KO mouse fibroblasts, CellTiter-Glo (AID 1508586;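 active means mean z-score across replicates of 1.96 or higher in either the MELAS or the Rieske mutant cell line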;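 further: z relative to plate mean and SD of compound and empty wells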).
A short description of assay [11]: ovarian cancer cell viability with rucaparib, profiling panel, oncology-focused library, rucaparib conditional (AID 1508598). The note with it: patient-derived ovarian cancer cells, CellTiter-Glo viability, 144 h, stronger effect = lower value.
The mark [12] stands for this setting: stronger effect = lower value, cell number ratio, induced over uninduced.
Where [13] appears, read: measured here: relative caspase fold change +Dox/-Dox.
Where [14] appears, read: measured here: total cells with miR-34 induction, stronger effect = lower value.
The mark [15] stands for this setting: measured here: total cells without miR-34 induction.
Setting [16] is: MELAS cybrid survival, CellTiter-Glo 48 h, stronger effect = higher value.
Where [17] appears, read: Rieske KO mouse fibroblast survival, CellTiter-Glo 72 h.
The mark [18] stands for this setting: at 0.000305 µM, OCI-C5x cells, with rucaparib 10 µM, 100% = cells with rucaparib alone.
Where [19] appears, read: at 0.000305 µM, OCI-C5x cells, without rucaparib.
The mark [20] stands for this setting: at 0.000305 µM, OCI-P5x cells, with rucaparib 20 µM, 100% = cells with rucaparib alone.
Setting [21] is: at 0.000305 µM, OCI-P5x cells, without rucaparib.
Setting [22] is: at 0.00122 µM, OCI-C5x cells, with rucaparib 10 µM, 100% = cells with rucaparib alone.
[23] abbreviates: at 0.00122 µM, OCI-C5x cells, without rucaparib.
The mark [24] stands for this setting: at 0.00122 µM, OCI-P5x cells, with rucaparib 20 µM, 100% = cells with rucaparib alone.
Setting [25] is: at 0.00122 µM, OCI-P5x cells, without rucaparib.
Setting [26] is: at 0.00488 µM, OCI-C5x cells, with rucaparib 10 µM, 100% = cells with rucaparib alone.
Setting [27] is: at 0.00488 µM, OCI-C5x cells, without rucaparib.
Setting [28] is: at 0.00488 µM, OCI-P5x cells, with rucaparib 20 µM, 100% = cells with rucaparib alone.
[29] abbreviates: at 0.00488 µM, OCI-P5x cells, without rucaparib.
Setting [30] is: at 0.0195 µM, OCI-C5x cells, with rucaparib 10 µM, 100% = cells with rucaparib alone.
Setting [31] is: at 0.0195 µM, OCI-C5x cells, without rucaparib.

Each structure is given as a SMILES string. Results filed as inconclusive are left out. Calls of active or inactive are those of the source.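 How the source made its calls, unless noted: active means normalized viability below 100% at a tested concentration; inactive means the rest.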

The AC50 is the midpoint of the concentration-response curve, whichever way the signal moves. What is called viability is a read-out of living cells in per cent, often relative to untreated cells. `CC1(O)CC(c2nc(-c3ccc4ccc(-c5ccccc5)nc4c3)c3c(N)nccn23)C1` (stereo not given): the AC50 in assay [1] is 1.48 µM (active); in [2], 14.8 µM (active); in assay [3] it was 0.59 µM (active); in assay [4], 0.332 µM (active); in assay [5] it was 0.332 µM (active); in [6] it was 11.8 µM (active). In addition, the compound was classed as inactive in assay [7]. In addition, the fold change was 1.03 (inactive) in assay [8] (setting [12]) and 0.898 in assay [8] (setting [13]). In addition, the cell count in assay [8] (setting [14]) came to 2240; in [8] (setting [15]), 2180; in assay [9], 6580. For the same compound, the SSMD in assay [9] amounted to 1.94. Also, the plate-normalised HSF1 focus index in assay [9] is 1.1 (inactive). The z-score in assay [10] (setting [16]) was -0.422 (inactive); in assay [10] (setting [17]), 0.283. The viability is 114% (inactive) in assay [11] (setting [18]); 139% (inactive) in assay [11] (setting [19]); 109% (inactive) in [11] (setting [20]); 106% (inactive) in assay [11] (setting [21]); 121% (inactive) in [11] (setting [22]); 130% (inactive) in assay [11] (setting [23]). The viability is 104% (inactive) in [11] (setting [24]); 104% (inactive) in assay [11] (setting [25]); 111% (inactive) in assay [11] (setting [26]); 124% (inactive) in assay [11] (setting [27]); 99.9% (active) in assay [11] (setting [28]); 105% (inactive) in [11] (setting [29]). Besides, the viability in assay [11] (setting [30]) is 115% (inactive); in assay [11] (setting [31]), 127% (inactive); in [11] (at 0.0195 µM, OCI-P5x cells, with rucaparib 20 µM, 100% = cells with rucaparib alone), 104% (inactive); in assay [11] (at 0.0195 µM, OCI-P5x cells, without rucaparib), 106% (inactive); in assay [11] (at 0.0781 µM, OCI-C5x cells, with rucaparib 10 µM, 100% = cells with rucaparib alone), 114% (inactive); in [11] (at 0.0781 µM, OCI-C5x cells, without rucaparib) it was 133% (inactive). Besides, the viability in assay [11] (at 0.0781 µM, OCI-P5x cells, with rucaparib 20 µM, 100% = cells with rucaparib alone) was 101% (inactive); in assay [11] (at 0.0781 µM, OCI-P5x cells, without rucaparib), 113% (inactive); in assay [11] (at 0.313 µM, OCI-C5x cells, with rucaparib 10 µM, 100% = cells with rucaparib alone), 133% (inactive); in assay [11] (at 0.313 µM, OCI-C5x cells, without rucaparib), 57.9% (active); in assay [11] (at 0.313 µM, OCI-P5x cells, with rucaparib 20 µM, 100% = cells with rucaparib alone) it was 88.6% (active); in [11] (at 0.313 µM, OCI-P5x cells, without rucaparib), 96% (active). The viability in assay [11] (at 1.25 µM, OCI-C5x cells, with rucaparib 10 µM, 100% = cells with rucaparib alone) was 145% (inactive); in assay [11] (at 1.25 µM, OCI-C5x cells, without rucaparib) it was 134% (inactive); in [11] (at 1.25 µM, OCI-P5x cells, with rucaparib 20 µM, 100% = cells with rucaparib alone), 41.3% (active); in [11] (at 1.25 µM, OCI-P5x cells, without rucaparib), 66.2% (active); in [11] (at 5 µM, OCI-C5x cells, with rucaparib 10 µM, 100% = cells with rucaparib alone), 168% (inactive); in assay [11] (at 5 µM, OCI-C5x cells, without rucaparib), 153% (inactive). The viability was 7.72% (active) in [11] (at 5 µM, OCI-P5x cells, with rucaparib 20 µM, 100% = cells with rucaparib alone) and 32.8% (active) in assay [11] (at 5 µM, OCI-P5x cells, without rucaparib).

In the case of `CCOC(=O)N1CCN(/[N+]([O-])=N/Oc2cc(O/N=[N+](\[O-])N3CCN(C(=O)OCC)CC3)c([N+](=O)[O-])cc2[N+](=O)[O-])CC1`, the AC50 in assay [1] is 9.35 µM (active); in assay [2], 23.5 µM (active).

As to `Nc1nc(OCc2ccccc2)c2[nH]cnc2n1`, the result in [1], in [2], in assay [4], in [5], in [6] and in assay [7] was inactive. The fold change in assay [8] (setting [12]) was 0.895 (inactive); in assay [8] (setting [13]), 1.25. In addition, the figures for the cell count in [8] (setting [14]) and in assay [8] (setting [15]) were 8910 and 9960, respectively.

One may read the IC50 as the point on the concentration scale where inhibition reaches its midpoint. As to `Fc1cc(-c2cccc3ncc(-c4cnn(C5CCNCC5)c4)nc23)cc(F)c1CN1CCOCC1`, the half-maximal activity concentration (AC50) in assay [1] was 20.9 µM (active); in assay [2], 18.7 µM (active); in assay [3], 11.8 µM (active); in assay [4], 9.34 µM (active); in [5], 23.5 µM (active); in assay [6] it was 13.2 µM (active). Besides, in assay [7], the IC50 is 23.5 µM (active). Besides, the fold change in [8] (setting [12]) was 0.713 (inactive); in assay [8] (setting [13]), 0.777. Moreover, the cell count in assay [8] (setting [14]) turned out to be 5860; in assay [8] (setting [15]), 8220; in [9], 6160. Moreover, the SSMD in assay [9] is -6.26. Besides, the plate-normalised HSF1 focus index in [9] is 0.613 (inactive). Besides, the z-score was -0.567 (inactive) in assay [10] (setting [16]) and -0.329 in assay [10] (setting [17]). The viability in assay [11] (setting [18]) is 105% (inactive); in assay [11] (setting [19]) it was 114% (inactive); in assay [11] (setting [20]), 77.7% (active); in [11] (setting [21]), 90.5% (active); in assay [11] (setting [22]) it was 116% (inactive); in [11] (setting [23]) it was 118% (inactive). The viability in assay [11] (setting [24]) is 18.8% (active); in [11] (setting [25]), 18.7% (active); in [11] (setting [26]), 112% (inactive); in assay [11] (setting [27]), 114% (inactive); in assay [11] (setting [28]), 89.3% (active); in assay [11] (setting [29]), 99.1% (active). Further, the viability is 110% (inactive) in assay [11] (setting [30]) and 112% (inactive) in assay [11] (setting [31]).
